Data on twelve molecules can be found in PubChem BioAssay (EPA / NIEHS).

The target of assay [1] is Estrogen receptor beta (Homo sapiens) (UniProt Q92731). Put plainly: OT_ER_ERbERb_1440: Odyssey Thera (OT) 24-hour HEK293T Protein-Complementation Assay for Estrogen Receptor-beta/-beta Homodimer (AID 2283380).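 Note: fluorescence gain from ER beta LBD homodimer complementation read by laser scanning cytometry; scored as signal increase over DMSO baseline for both agonists and antagonists.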 In a few lines:
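HEK293T cells stably expressing human ER-beta LBD (aa 310-547) PCA homodimer pair, dosed 24 h; formaldehyde-fixed, Draq5-stained. Readout: increase in nuclear (agonist) or nuclear plus cytoplasmic (antagonist) fluorescence intensity versus DMSO, gain-of-signal fitting.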

Assay [2] has as its target Estrogen receptor (Homo sapiens) (UniProt P03372). The assay is described as follows: OT_ERa_GFPERaERE_0480: Odyssey Thera (OT) 8-hour HeLa Transcription Induction Assay for Estrogen Receptor (AID 2283381; active = hit-call score of the fitted dose curve at least 0.9, where 1 is the maximum; inactive = score below 0.9). The procedure, abridged: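 HeLa cells expressing GFP reporter under estrogen response element, imaged 8 h after dosing. GFP induction quantified by high-content fluorescence microscopy image analysis; gain of signal fitted versus DMSO.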

The target is the same in assay [3]. Put plainly: OT_ERa_GFPERaERE_0120: Odyssey Thera (OT) 2-hour HeLa Transcription Induction Assay for Estrogen Receptor (AID 2283382). In a few lines: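 HeLa cells were dosed for 2 h, then GFP reporter induction was quantified by fluorescence microscopy with high-content image analysis. Gain of signal fitted against DMSO baseline.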
Assay [4] deals with Retinoic acid receptor RXR-alpha (Homo sapiens) (UniProt P19793). Put plainly: OT_NURR1_NURR1RXRa_0480: Odyssey Thera (OT) 8-hour HEK293T Protein Complementation Assay for Nurr1/retinoid X receptor (RXR) (AID 2283385). The procedure, abridged:
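HEK293T cells expressing Nurr1 and RXRα fused to reporter fragments (protein-fragment complementation); fluorescence measured 8 h after dosing. Gain of signal fitted relative to DMSO.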

Assay [5] deals with Agonist Androgen Response Element (ARE), AR (gene 367) (UniProt P10275). The assay is described as follows: OT_AR_ARELUC_AG_1440: Odyssey Thera (OT) 24-hour CHO-K1 Luciferase Assay for Agonist Androgen Response Element (ARE) (AID 2283379). In a few lines: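 Seed CHO-K1 cells; dose compounds for 24 h; add D-luciferin plus ATP in PBS; read luminescence. Signal increase relative to vehicle defines agonist activity, with at least 3 replicate wells per sample.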

Assay [6] addresses Bile acid receptor (Homo sapiens) (UniProt Q96RI1). Put plainly: OT_FXR_FXRSRC1_0480: Odyssey Thera (OT) 8-hour HEK293T Protein-Complementation Assay for Farnesoid X receptor/SRC-1 Co-activator (AID 2283383). In a few lines: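 HEK293T protein-fragment complementation assay: FXR and SRC-1 coactivator are fused to reporter fragments, and their interaction restores a fluorescent reporter. Readout was taken 8 h after dosing, with gain of signal fit relative to DMSO.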

Assay [7] shares this target. Put plainly: OT_FXR_FXRSRC1_1440: Odyssey Thera (OT) 24-hour HEK293T Protein-Complementation Assay for Farnesoid X receptor/SRC-1 Co-activator (AID 2283384). In a few lines:
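HEK293T cells, 24 h after chemical dosing. FXR–SRC-1 coactivator interaction read as fluorescence from protein-fragment complementation of a split reporter. Gain of signal fitted against DMSO baseline.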

For assay [8], the target named is Retinoic acid receptor RXR-alpha (Homo sapiens) (UniProt P19793). Put plainly: OT_NURR1_NURR1RXRa_1440: Odyssey Thera (OT) 24-hour HEK293T Protein Complementation Assay for Nurr1/retinoid X receptor (RXR) (AID 2283386). The procedure, abridged:
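HEK293T protein-fragment complementation of Nurr1 and RXRα fused to reporter fragments; compounds 24 h. Fluorescence gain from reconstituted reporter fitted versus DMSO.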

The target in assay [9] is Peroxisome proliferator-activated receptor gamma (Homo sapiens) (UniProt P37231). Put plainly: OT_PPARg_PPARgSRC1_0480: Odyssey Thera (OT) 8-hour Protein-Complementation Assay for Peroxisome Proliferator-activated Receptor Gamma / SRC-1 Co-activator (AID 2283387).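 Note: nuclear to cytoplasmic split Venus YFP fluorescence ratio reporting PPARg SRC-1 interaction.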 The procedure, abridged: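 Read-out: 488 nm N/C fluorescence ratio from complemented Venus YFP fragments, ≥350 cells per image, gain-of-signal fitted against DMSO baseline. Fusions of PPARg/SRC-1 with IFP1/IFP2 expressed transiently in HEK293T; compounds applied 8 h.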

SMILES strings stand for the structures. “And” between values parts separate entries of the source, which are not always exact repeats. Equal values may be shown once. Records with an inconclusive call do not appear. Some compounds were tested as several samples or in several runs, with calls that do not always agree. The source made the active and inactive calls. Rule for the calls, unless noted: active = hit-call score of the fitted dose curve at least 0.9, where 1 is the maximum; inconclusive = response in the unintended direction; inactive = score below 0.9.

Retinoic acid receptor RXR-alpha (Homo sapiens), sequence (P19793 whole entry, looked up, the tested form may be a part): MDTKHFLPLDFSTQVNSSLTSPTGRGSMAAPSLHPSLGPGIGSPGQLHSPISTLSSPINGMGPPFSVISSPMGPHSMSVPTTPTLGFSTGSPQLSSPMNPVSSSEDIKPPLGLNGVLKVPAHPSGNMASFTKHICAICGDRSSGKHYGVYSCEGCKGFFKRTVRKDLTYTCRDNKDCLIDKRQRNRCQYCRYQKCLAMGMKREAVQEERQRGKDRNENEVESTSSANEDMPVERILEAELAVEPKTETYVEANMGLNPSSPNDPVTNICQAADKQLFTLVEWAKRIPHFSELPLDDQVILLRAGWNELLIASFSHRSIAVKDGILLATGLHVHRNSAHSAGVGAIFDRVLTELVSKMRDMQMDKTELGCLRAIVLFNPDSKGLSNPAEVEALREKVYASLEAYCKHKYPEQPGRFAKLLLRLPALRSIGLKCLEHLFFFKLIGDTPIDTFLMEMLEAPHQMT
Estrogen receptor (Homo sapiens), sequence (P03372 whole entry, looked up): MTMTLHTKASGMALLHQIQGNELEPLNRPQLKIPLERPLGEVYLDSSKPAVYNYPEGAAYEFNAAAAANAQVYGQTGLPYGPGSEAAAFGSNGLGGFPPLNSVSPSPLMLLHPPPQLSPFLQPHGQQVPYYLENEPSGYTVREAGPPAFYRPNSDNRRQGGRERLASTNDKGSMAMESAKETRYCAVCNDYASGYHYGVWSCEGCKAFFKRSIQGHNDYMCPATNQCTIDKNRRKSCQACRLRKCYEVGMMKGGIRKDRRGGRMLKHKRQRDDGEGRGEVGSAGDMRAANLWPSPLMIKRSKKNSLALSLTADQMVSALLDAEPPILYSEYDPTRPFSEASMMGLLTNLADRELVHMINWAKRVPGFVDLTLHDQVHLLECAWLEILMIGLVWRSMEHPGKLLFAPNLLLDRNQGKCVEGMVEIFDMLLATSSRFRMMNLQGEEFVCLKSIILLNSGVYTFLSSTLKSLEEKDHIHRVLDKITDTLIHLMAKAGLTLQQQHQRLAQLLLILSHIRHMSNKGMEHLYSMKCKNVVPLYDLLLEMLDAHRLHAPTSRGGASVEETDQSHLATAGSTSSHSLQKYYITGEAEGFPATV
Bile acid receptor (Homo sapiens), sequence (Q96RI1 whole entry, looked up, the tested form may be a part): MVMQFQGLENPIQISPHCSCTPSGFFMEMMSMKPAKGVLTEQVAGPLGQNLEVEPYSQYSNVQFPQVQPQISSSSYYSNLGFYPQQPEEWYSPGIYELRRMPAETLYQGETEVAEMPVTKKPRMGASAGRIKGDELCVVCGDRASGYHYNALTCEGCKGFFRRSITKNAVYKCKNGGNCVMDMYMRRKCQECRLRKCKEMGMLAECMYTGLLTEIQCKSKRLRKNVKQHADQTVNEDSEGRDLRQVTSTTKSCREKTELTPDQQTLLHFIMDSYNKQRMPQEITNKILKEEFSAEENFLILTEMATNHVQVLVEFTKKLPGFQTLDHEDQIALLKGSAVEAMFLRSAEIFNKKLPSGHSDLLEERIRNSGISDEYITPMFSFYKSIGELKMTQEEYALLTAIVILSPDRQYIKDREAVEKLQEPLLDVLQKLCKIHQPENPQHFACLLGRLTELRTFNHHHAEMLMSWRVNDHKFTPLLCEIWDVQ
Agonist Androgen Response Element (ARE), AR (gene 367), sequence (P10275 whole entry, looked up): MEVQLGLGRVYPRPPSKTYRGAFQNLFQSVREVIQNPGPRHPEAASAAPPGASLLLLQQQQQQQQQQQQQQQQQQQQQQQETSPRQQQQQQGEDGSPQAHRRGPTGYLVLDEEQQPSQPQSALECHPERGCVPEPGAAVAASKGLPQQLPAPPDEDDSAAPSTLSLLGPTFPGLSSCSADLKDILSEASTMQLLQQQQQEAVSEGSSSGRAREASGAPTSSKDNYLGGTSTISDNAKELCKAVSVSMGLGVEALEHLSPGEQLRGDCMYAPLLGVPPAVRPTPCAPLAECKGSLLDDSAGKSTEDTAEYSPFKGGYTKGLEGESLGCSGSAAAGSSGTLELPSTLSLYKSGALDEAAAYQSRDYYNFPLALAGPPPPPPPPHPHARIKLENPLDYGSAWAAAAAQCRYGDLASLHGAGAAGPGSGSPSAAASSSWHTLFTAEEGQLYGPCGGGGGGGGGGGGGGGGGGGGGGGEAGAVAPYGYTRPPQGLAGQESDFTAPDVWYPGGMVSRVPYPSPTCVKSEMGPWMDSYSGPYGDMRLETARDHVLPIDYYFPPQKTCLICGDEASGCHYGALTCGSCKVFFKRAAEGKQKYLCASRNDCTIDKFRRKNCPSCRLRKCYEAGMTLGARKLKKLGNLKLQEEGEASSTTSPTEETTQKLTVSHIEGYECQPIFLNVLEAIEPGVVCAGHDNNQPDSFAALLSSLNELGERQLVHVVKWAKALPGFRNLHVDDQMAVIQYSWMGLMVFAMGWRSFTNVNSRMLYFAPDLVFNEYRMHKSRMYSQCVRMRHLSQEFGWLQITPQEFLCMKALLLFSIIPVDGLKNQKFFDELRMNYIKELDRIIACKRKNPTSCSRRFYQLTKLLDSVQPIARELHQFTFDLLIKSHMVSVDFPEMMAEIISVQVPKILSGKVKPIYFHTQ
Estrogen receptor beta (Homo sapiens), sequence (Q92731 whole entry, looked up, the tested form may be a part): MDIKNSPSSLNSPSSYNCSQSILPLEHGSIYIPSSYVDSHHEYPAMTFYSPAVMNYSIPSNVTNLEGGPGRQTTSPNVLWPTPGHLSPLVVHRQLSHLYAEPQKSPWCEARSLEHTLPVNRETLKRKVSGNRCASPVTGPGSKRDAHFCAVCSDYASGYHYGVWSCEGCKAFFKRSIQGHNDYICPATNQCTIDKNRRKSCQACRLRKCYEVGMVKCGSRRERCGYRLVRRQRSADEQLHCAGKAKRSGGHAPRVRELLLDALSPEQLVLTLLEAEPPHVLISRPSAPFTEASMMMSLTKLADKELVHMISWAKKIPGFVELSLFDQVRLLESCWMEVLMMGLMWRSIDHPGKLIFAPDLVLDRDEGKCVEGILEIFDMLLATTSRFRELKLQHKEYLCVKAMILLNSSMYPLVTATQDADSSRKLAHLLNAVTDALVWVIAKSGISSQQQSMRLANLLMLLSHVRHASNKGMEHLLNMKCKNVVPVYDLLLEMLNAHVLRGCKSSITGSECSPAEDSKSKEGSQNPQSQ
Peroxisome proliferator-activated receptor gamma (Homo sapiens), sequence (P37231 whole entry, looked up, the tested form may be a part): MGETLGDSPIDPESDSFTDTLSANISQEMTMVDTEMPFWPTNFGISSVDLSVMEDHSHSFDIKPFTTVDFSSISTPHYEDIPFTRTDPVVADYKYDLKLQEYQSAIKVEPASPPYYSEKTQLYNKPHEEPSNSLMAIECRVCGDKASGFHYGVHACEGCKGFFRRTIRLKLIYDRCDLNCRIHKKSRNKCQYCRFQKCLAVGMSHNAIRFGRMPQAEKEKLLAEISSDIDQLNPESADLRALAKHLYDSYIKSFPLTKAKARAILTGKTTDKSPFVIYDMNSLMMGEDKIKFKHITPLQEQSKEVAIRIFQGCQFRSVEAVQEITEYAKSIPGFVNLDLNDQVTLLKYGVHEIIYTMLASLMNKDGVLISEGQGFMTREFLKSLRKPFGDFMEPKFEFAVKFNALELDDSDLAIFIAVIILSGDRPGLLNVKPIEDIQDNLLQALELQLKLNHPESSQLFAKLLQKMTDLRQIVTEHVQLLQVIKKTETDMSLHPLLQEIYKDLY

What is called AC50 is the concentration at which the activity in the assay is half-maximal. With `CCOP(=S)(OCC)SCSP(=S)(OCC)OCC`, the results for the AC50 in assay [1] and in assay [3] were 17.5 µM (active) and 10.9 µM (active), respectively. Further, the molecule was classed as inactive in [2] and in [4].

For `ClC1(Cl)C2(Cl)C3(Cl)C4(Cl)C(Cl)(Cl)C5(Cl)C3(Cl)C1(Cl)C5(Cl)C24Cl` (stereo unspecified), the molecule was classed as inactive in assay [5], in assay [2], in [3], in [6], in assay [7] and in assay [4]. The result in assay [8] and in assay [9] was inactive.

As to `Cl/C=C\C[N+]12CN3CN(CN(C3)C1)C2`, the outcome in assay [1] and in assay [3] was inactive. In assay [2], the AC50 was 82.2 µM (active).

Turning to `O=C1C2(Cl)C3(Cl)C4(Cl)C(Cl)(Cl)C5(Cl)C3(Cl)C1(Cl)C5(Cl)C24Cl` (stereo unspecified), the molecule was called inactive in [5]. For the same molecule, the half-maximal activity concentration (AC50) in assay [6] is 10.7 µM (active); in assay [7], 10.8 µM (active).

With `[O-][Cl+2]([O-])O`, the call in assay [1], in assay [2], in assay [3], in [6], in [7] and in assay [9] was inactive.

Turning to `N#CN=C(N)N`, the molecule was classed as inactive in assay [1], in assay [2], in assay [3], in assay [7] and in [8].

Regarding `CCC1(c2ccc(N)cc2)CCC(=O)NC1=O` (stereo unspecified), the result in assay [5], in [2], in assay [3], in assay [7], in [8] and in [9] was inactive.

As to `CC1(C)Cc2cccc(O)c2O1`, the molecule was classed as inactive in assay [1], in assay [2] and in assay [3].

Regarding `Cn1sc(Cl)cc1=O`, the molecule was classed as inactive in assay [1], in [2], in assay [3], in [6], in [7] and in assay [4]. Moreover, the outcome in [8] and in assay [9] was inactive.

Take `CC(C#N)CCC#N` (stereo unspecified): the molecule was classed as inactive in [1], in assay [2], in assay [3], in [8] and in assay [9].

Turning to `C[C@]12CCC(=O)C[C@@H]1CC[C@@H]1[C@@H]2CC[C@]2(C)[C@@H](O)CC[C@@H]12`, the AC50 was 6.06 µM (active) and 8.11 µM (active) and 7.61 µM (active) in assay [1]; 40.3 µM (active) in assay [8]. The call in [1], in [4] and in [8] was inactive.

As for `OCc1ccco1`, the molecule was classed as inactive in [1], in assay [2], in [3], in assay [6] and in assay [4].
